{"source": "PubChem BioAssay (NCATS)", "experiment": "qHTS assay to identify inhibitors of the type 1 interferon - major histocompatibility complex class I in skeletal muscle: Counter screen cell viability and HiBit confirmation (AID 1347412); also: nearly all actives have a fitted effect of over 60% in size", "conditions": "iHSKM muscle cells + IFN-b, HiBiT or CellTiter-Glo, 24 h; Viability", "procedure,_shortened": "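After 24 h with human IFN-beta (4 ng/ml) and compound titrations (top 46 uM final, 1:3, 12 points), HLA-B HiBit myoblasts were lysed for either Nano-Glo HiBiT luminescence or CellTiter Glo viability on paired plates.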", "note": "Results filed as inconclusive are left out. Activity calls are given as the source filed them. Calls follow the shape of the dose curve; as a rule, active = well fitted inhibition curve with a large enough effect; inconclusive = small, poorly fitted or top-dose-only effect; inactive = no such curve, though single readings can be large or run the other way. Potency is read from the fitted curve at half-maximal effect.", "data": [{"smiles": "Cc1ccc([N+](=O)[O-])[c]2c1[O][Hg]2", "values": [{"measurement": "Potency", "value": "14 µM (active)"}]}]}
